Bioassay records: PubChem BioAssay, The Scripps Research Institute Molecular Screening Center
HTR5A inv ctr: inverse agonist of human HTR5A in OPRM1-OPRD1 counter-screen. P47898. HTR5A cell line, luminescence, inverse agonism. inhibition, % at 9.3 µM. actives 0.083% (n = 340,000); in the data active = inhibition mostly above about 23%, no sharp cut-off; inactive = mostly below about 18%
HTR5A ag: HTR5A agonism, opioid heterodimer counter-screen; AID 504692; actives 0.61% (n = 340,000); activation, % at 9.3 µM; P47898; HTR5A agonist assay, luminescence, cell-based; in the data active = activation mostly above about 9.5%, no sharp cut-off; inactive = mostly below about 7.6%
MOR-DOR ag: agonists of human mu-delta opioid receptor heterodimerization; AID 504326; actives 0.3% (n = 340,000); P35372+P41143; activation, % at 9.3 µM; cells, OPRM1-OPRD1 heterodimerization, luminescence
Target sequence (P35372 whole entry, looked up): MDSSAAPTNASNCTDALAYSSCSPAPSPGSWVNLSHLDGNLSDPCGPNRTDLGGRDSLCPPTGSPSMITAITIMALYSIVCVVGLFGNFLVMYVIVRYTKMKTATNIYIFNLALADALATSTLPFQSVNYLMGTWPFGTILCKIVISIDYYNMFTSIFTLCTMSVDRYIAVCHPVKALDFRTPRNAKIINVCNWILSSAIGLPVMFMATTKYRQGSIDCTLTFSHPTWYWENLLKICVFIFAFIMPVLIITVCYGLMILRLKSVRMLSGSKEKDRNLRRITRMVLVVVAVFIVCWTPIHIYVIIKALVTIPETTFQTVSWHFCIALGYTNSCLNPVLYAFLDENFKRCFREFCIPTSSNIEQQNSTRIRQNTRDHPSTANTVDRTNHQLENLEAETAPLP
Target sequence (P41143 whole entry, looked up): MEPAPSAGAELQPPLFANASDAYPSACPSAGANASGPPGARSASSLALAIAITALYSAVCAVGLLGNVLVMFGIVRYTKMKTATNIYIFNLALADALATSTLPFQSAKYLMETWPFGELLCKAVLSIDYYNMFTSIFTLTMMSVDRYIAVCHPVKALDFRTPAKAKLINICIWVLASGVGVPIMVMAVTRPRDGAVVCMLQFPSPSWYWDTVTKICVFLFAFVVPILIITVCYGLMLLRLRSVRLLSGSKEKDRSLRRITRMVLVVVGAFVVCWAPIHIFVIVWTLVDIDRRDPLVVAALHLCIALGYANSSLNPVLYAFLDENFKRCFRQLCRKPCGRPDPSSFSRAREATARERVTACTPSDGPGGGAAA
OPRM1-OPRD1 inv: mu-delta opioid heterodimer inverse agonism; cell-based MOR-DOR heterodimer luminescence; inhibition, % at 9.3 µM; actives 0.21% (n = 340,000); AID 504357; in the data active = inhibition above about 22%, passing the limit was not always enough
OPRM1-D1 ag cf: OPRM1-OPRD1 heterodimer agonism, confirmation. shares compounds with MOR-DOR ag. cells, MOR-DOR heterodimerization, luminescence complementation. activation, % at 9.3 µM. actives 45% (n = 830). AID 504904
HTR5A ag counter: HTR5A agonism, opioid heterodimer counter-screen | actives 8% (n = 830) | activation, % at 9.3 µM | AID 504905 | shares compounds with MOR-DOR ag | HTR5A agonist counterscreen, cell luminescence; in the data active = activation above about 17%
Large screens that a line does not name were inactive (follow-up assays come after a bar, where shown). Most compounds without a hit are left out; they make up all but 1.1% or so of the library. Rule as the data show it, unless noted: active = activation above about 18%; inactive = the rest.

CCN(c1cccc(C)c1)S(=O)(=O)c1csc(C(N)=O)c1	none
C1CCC(c2nn3c(-c4n[nH]c5c4CCC5)nnc3s2)CC1	none
O=C(Nc1nccs1)c1c(O)c2c([nH]c1=O)CCCC2	none
CC(=O)N1CCN(c2ccc(NS(=O)(=O)c3ccc(C)cc3)cc2)CC1	none
O=C1C(Nc2ccc(O)cc2)=C/C(=N/S(=O)(=O)c2cccs2)c2ccccc21	MOR-DOR ag 24.0 | OPRM1-D1 ag cf inactive | HTR5A ag counter inactive
O=S(=O)(c1c(Cl)cc(Br)cc1Cl)N1CCN(C(=S)NC2CC2)CC1	MOR-DOR ag 85.1 | OPRM1-D1 ag cf 121.7 | HTR5A ag counter inactive
Cc1cc(C)n(-c2nc(Nc3ccccc3)nc(-n3nc(C)cc3C)n2)n1	none
O=C(Nc1ccccc1N1CCOCC1)c1cccc(F)c1	none
COCCN(C(=O)C1CC(=O)N(Cc2ccccc2)C1)c1nc(-c2ccc([N+](=O)[O-])cc2)cs1 (stereo not given)	MOR-DOR ag 127.5 | OPRM1-D1 ag cf 154.0 | HTR5A ag counter inactive
COc1cc(NC(=O)c2ccccc2)c(OC)cc1NC(=O)Cc1ccc(C)cc1	HTR5A ag 9.6
CN1C(=O)c2ccccc2N(C)C1c1cccc(O)c1 (stereo not given)	none
Cc1cc(C)c(-c2c(O)c3c(n(C)c2=O)CC(C)(C)CC3=O)c(C)c1	none
CCc1cc2ccc(OC)cc2nc1SCC(=O)Nc1cc(C)on1	MOR-DOR ag 21.7 | OPRM1-D1 ag cf inactive | HTR5A ag counter 19.8
Cc1cc(C)c(C(=O)CC2(O)C(=O)Nc3ccccc32)cc1C (stereo not given)	none
OC(CNCCC(c1ccccc1)c1ccccc1)COc1ccccc1 (stereo not given)	MOR-DOR ag 22 | OPRM1-D1 ag cf 38 | HTR5A ag counter inactive
N#CC1C(=O)NC(c2ccccc2)=CC1c1ccccc1 (stereo not given)	HTR5A inv ctr 52, OPRM1-OPRD1 inv 69
Cc1ccc(-c2nc3cccnc3s2)cc1NS(=O)(=O)c1ccc2c(c1)OCCO2	none
COc1cc(CC(NC(C)=O)C(=O)NC2CCN(c3nc(OC)nc(OC)n3)CC2)cc(OC)c1 (stereo not given)	none
Cn1c(CN2CCN(c3cccc(Cl)c3)CC2)nc2ccccc21	MOR-DOR ag 28.6 | OPRM1-D1 ag cf 123.6 | HTR5A ag counter inactive
Oc1ccc(/C=N/Nc2nc(-c3ccc(Cl)cc3)cc(C(F)(F)F)n2)cc1	MOR-DOR ag 24 | OPRM1-D1 ag cf inactive | HTR5A ag counter inactive
CC(C)(C)C(=O)N1CCC[C@H]1C(O)(c1ccccc1)c1ccccc1	none
CN(C)C(CNC(=O)c1ccc2ccccc2n1)c1ccccc1 (stereo not given)	MOR-DOR ag 58.1 | OPRM1-D1 ag cf inactive | HTR5A ag counter inactive
COc1ccccc1CN1CCN(C(CC(C)C)c2nnnn2Cc2cccs2)CC1 (stereo not given)	MOR-DOR ag 45.6 | OPRM1-D1 ag cf 62.9 | HTR5A ag counter inactive
O=C(Oc1ccc2c(c1)OCO2)c1cc2c(s1)CCC2	MOR-DOR ag 22 | OPRM1-D1 ag cf inactive | HTR5A ag counter inactive
COC(=O)C1=C(C)N(Cc2ccccc2)C(=NCc2cccc(C(F)(F)F)c2)N[C@H]1c1cccc(C(F)(F)F)c1	MOR-DOR ag 45 | OPRM1-D1 ag cf inactive | HTR5A ag counter inactive
Cc1ccc(-c2cc(C(=O)Nc3ccncc3)c3ccccc3n2)cc1	MOR-DOR ag 28 | OPRM1-D1 ag cf inactive | HTR5A ag counter inactive
COC1=C(c2ccccc2)C(=O)c2ccccc2C1=O	none
CC(OC(=O)c1n[nH]c2ccccc12)C(=O)Nc1ccccc1[N+](=O)[O-] (stereo not given)	MOR-DOR ag 32 | OPRM1-D1 ag cf inactive | HTR5A ag counter inactive
COc1cc(CNC(C)c2ccccc2)cc(Cl)c1OCC(=O)Nc1ccccc1 (stereo not given)	MOR-DOR ag 21 | OPRM1-D1 ag cf inactive | HTR5A ag counter inactive
O=C(NCCc1cccc(Cl)c1)c1ccc(OC2CCN(Cc3ccccn3)CC2)cc1	MOR-DOR ag 64.7 | OPRM1-D1 ag cf inactive | HTR5A ag counter inactive
Cc1ccc(C)c(NC(=O)C(=O)NCCc2c[nH]c3ccccc23)c1	none
N=c1n(Cc2ccc(Cl)cc2)c2ccccc2n1CC(O)COc1ccccc1 (stereo not given)	HTR5A ag 14, MOR-DOR ag 94 | OPRM1-D1 ag cf inactive | HTR5A ag counter inactive
CC1(c2ccccc2)CC(C)(C)N2C(=O)C3(C(C#N)=C(N)Oc4cc(O)ccc43)c3cccc1c32 (stereo not given)	MOR-DOR ag 20 | OPRM1-D1 ag cf 47 | HTR5A ag counter inactive
COC(=O)/C(N=Nc1cccc(C(F)(F)F)c1)=C(\C)O	none
Cc1cc(CNC(=O)COc2ccc(F)cc2)c2ccccc2n1	HTR5A ag 11
COc1ccc(N(C(=O)CCl)C(C(=O)NC2CCCCC2)c2cccnc2)cc1 (stereo not given)	none
O=C(COc1ccccc1)Nc1ccc(CSc2ccccc2)cc1	HTR5A ag 12
Cc1ccc2c(c1)C(c1ccc(O)cc1)(c1ccc(O)cc1)C(=O)N2C	HTR5A ag 10
COc1ccc(OC)c(S(=O)(=O)N2CCCC(C(=O)NCCN3CCOCC3)C2)c1 (stereo not given)	none
OCC(CO)c1cnnc2ccccc12	none
COc1cccc(CNCCc2c[nH]c3ccccc23)c1OCc1ccc(F)cc1	none
CCOc1ccccc1OC(=O)CN1C(=O)c2ccccc2C1=O	none
Cc1ccc2nc(N(CCN(C)C)C(=O)c3ccc4c(c3)OCCO4)sc2c1	HTR5A ag 13.6
Cc1ccc(Nc2nc(N/N=C/c3c[nH]c4ccccc34)nc(N3CCOCC3)n2)cc1	MOR-DOR ag 18.8 | OPRM1-D1 ag cf inactive | HTR5A ag counter inactive
Oc1ccccc1-c1cc(C(F)(F)C(F)F)[nH]n1	HTR5A ag 11
CC(=O)c1sc2nc(SCC(=O)NCCc3ccccc3)[nH]c(=O)c2c1C	HTR5A ag 13
O=C(C[C@H]1C/C=C\C[C@H](NC(=O)OCC2c3ccccc3-c3ccccc32)C(=O)O[C@H](c2ccccc2)CNC1=O)N[C@H](CO)Cc1ccccc1	HTR5A ag 21.0, MOR-DOR ag 239.1 | OPRM1-D1 ag cf inactive | HTR5A ag counter inactive
Cc1nc2nc(C)n(CCN3CCOCC3)c(=O)c2c(-c2cccc([N+](=O)[O-])c2)c1C(=O)CCCCCCCCCCN1CCC(c2ccccc2)(c2ccccc2)CC1	MOR-DOR ag 25.8 | OPRM1-D1 ag cf 130.7 | HTR5A ag counter inactive
COc1cc2c(cc1OC)CN(C(=O)Nc1ccccc1Cl)CC2	none
Cc1cc(/C=C(\C#N)c2nc3ccccc3[nH]2)c(C)n1C	HTR5A ag 13, MOR-DOR ag 27 | OPRM1-D1 ag cf inactive | HTR5A ag counter inactive
COc1cc2c(cc1OC)CN(C(=O)Nc1ccccc1)CC2	MOR-DOR ag 60 | OPRM1-D1 ag cf inactive | HTR5A ag counter inactive
Cc1ccccc1N1CC(O)(c2ccccc2)[N+]2=C1SCC2 (stereo not given)	MOR-DOR ag 218 | OPRM1-D1 ag cf 223 | HTR5A ag counter inactive
Cc1ccc(C)c(S(=O)(=O)NCc2cccnc2)c1	none
COc1cc(CNC(C)c2ccccc2)cc(Br)c1OCc1ccc(F)cc1 (stereo not given)	MOR-DOR ag 21 | OPRM1-D1 ag cf inactive | HTR5A ag counter inactive
CN1CCN(C(CNC(=O)C(=O)Nc2ccc3c(c2)OCCO3)c2ccc(F)cc2)CC1 (stereo not given)	none
COc1ccc(C(CNC(=O)C(C)c2ccc3cc(OC)ccc3c2)N(C)C)cc1 (stereo not given)	MOR-DOR ag 23 | OPRM1-D1 ag cf 56 | HTR5A ag counter inactive
